Measured values taken from the supplement of paper PMC6555819.

Each sequence was assayed on VDR:RXRa (NR concentration 270 nM, RXRa partner concentration 90 nM) (assay: PBM binding z-score (relative to random genomic background probes); higher = stronger binding; sequences stand for … in GC…GCGATTGACAGCGTAGAATGAAGG).
Protocol: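 Protein-binding microarray (Agilent 4x180K custom design, double-stranded 60-nt probes: 5' GC cap, 34-nt variable region, 24-nt constant primer region; full probe sequence given). Purified or IVT nuclear receptor:RXRα heterodimers (3:1 NR:RXRα, mostly 270:90 nM) or homodimers were incubated for 1 h in PBS with 2% milk and no ligand, then detected with Alexa488 antibodies. Fluorescence from o1-orientation probes (~5 replicates averaged) was converted to z-scores against 500 random hg19 background probes. Variable regions are seed direct-repeat (DR0–DR5) sites, all their single-nucleotide variants and half-site ablations.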

Question: For CCTAGTTGGTCAAGGTCACACGCGCTATAGGTAC, which PBM binding z-score is on record?
Answer: 4.29

Question: For CCGACTGGGGCCGAAAGGTTACCATACCATCCGG, which PBM binding z-score is on record?
Answer: 0.789

Question: With CCTTAAGGGTCACTCCAGGTTATAGCATCGGAGT as the sequence, how does the PBM binding z-score read?
Answer: 5.13

Question: With AGTCAAAGTTCGTCTAGGTAACGTAAGATATGCT as the sequence, how does the PBM binding z-score read?
Answer: 2.59

Question: How did the PBM binding z-score turn out when CCGACTGGGCCAAAAAGGTCATTGATGCCGATAA was run?
Answer: 4.64

Question: With TCTCGGATGACACGAAGGTCAGAGCTTTCCAGAG as the sequence, how does the PBM binding z-score read?
Answer: 1.46

Question: TCTCGGAGGACACGAAGGTCAGAGCTTTCCAGAG was tested. Which PBM binding z-score did it give?
Answer: 2.3

Question: How did the PBM binding z-score turn out when CCGACTGGGGCAAAGTTACCATAACGCACAGCCA was run?
Answer: -0.545

Question: With AATACAGGGTCACTAGGACAGAGTAGGTACGAAT as the sequence, how does the PBM binding z-score read?
Answer: 3.97

Question: CCGACCGGGGCAAGGTTACCATAACGCACAGCCA was tested. Which PBM binding z-score did it give?
Answer: 0.334

Question: For GGAACGAAGGCATTCGAGTTGATAGCATGGCGAT, which PBM binding z-score is on record?
Answer: -0.337

Question: Which PBM binding z-score does the source give for ATCGAAATGTCGAAGGTGAGTATACCCACCCGAA here?
Answer: -0.0982

Question: For AATACAGGGTCATAGTAGGCCAGAGTACGCACAG, which PBM binding z-score is on record?
Answer: 4.63

Question: CGAACTAGGGCATTGACAGGACAGTGAATAGTAA was tested. Which PBM binding z-score did it give?
Answer: -0.141

Question: CAAACTAGGTCAAGGTCAAAGACGGTTTGTGCCA was tested. Which PBM binding z-score did it give?
Answer: 4.74

Question: Which PBM binding z-score does the source give for GCTGCTAGGTCAGGTTGGTCAGCGAACGGGTACG here?
Answer: 0.566

Question: Which PBM binding z-score does the source give for ATCTCTAGGTAACAAGCTCAGTGAAAGAGAGGAC here?
Answer: 0.159

Question: Which PBM binding z-score does the source give for ATATGTAGGTTACAACCGGGTCATTCAGGCTATG here?
Answer: 4.56

Question: How did the PBM binding z-score turn out when TGAATGAGGTTCAAGATCAGGGAACGTGGCGTCG was run?
Answer: 1.56

Question: For CGGACTAGGTCATCCAGGACAGTGAATACATTGA, which PBM binding z-score is on record?
Answer: 4.36

Question: CAAACTAGGTCACAGAGGTCCAAGTCCGTGCGTA was tested. Which PBM binding z-score did it give?
Answer: 5

Question: With TCTTTTAGATCAACAGGAGGTTAAGAAAGATCGA as the sequence, how does the PBM binding z-score read?
Answer: 0.982

Question: TCTTGTAGATCAAGCTGGTTAAGAAAGCCTGAGT was tested. Which PBM binding z-score did it give?
Answer: 0.112

Question: Which PBM binding z-score does the source give for TCTGCTAGGTCAGTTGGTCAGCTAGCGAGCTGCC here?
Answer: -0.184

Question: ATATGTAGGTTAGCTGTGGTCATTCAGACTAGGC was tested. Which PBM binding z-score did it give?
Answer: 0.859

Question: AATACAGGGTCATCGTAGGCCGGAGTACGCACAG was tested. Which PBM binding z-score did it give?
Answer: 4.89

Question: Which PBM binding z-score does the source give for ATATGTAGGTTACGGGTCATTCAGGTTGGTTCGC here?
Answer: 4.76

Question: For GCTGCTAGGTCAGGTTGTTCAGCTAACGGGTACG, which PBM binding z-score is on record?
Answer: 0.65

Question: For CCTAGCAGGCCAAGGTCACTCAAGCATTTCGCTT, which PBM binding z-score is on record?
Answer: 2.88

Question: With GTTGCTAGGTCAACTGATGGTCAGCTAAAGCTCG as the sequence, how does the PBM binding z-score read?
Answer: 2.05

Question: For GCTATTAGTTGAAACGGCAACCGAATGATTCTCG, which PBM binding z-score is on record?
Answer: -0.413

Question: With GGAACGAGGGAATTCGAGTTGATAGCATGGCGAT as the sequence, how does the PBM binding z-score read?
Answer: -0.217

Question: How did the PBM binding z-score turn out when CCGACTGGTGCAGAAAGGTTACCATACCATCCGG was run?
Answer: 0.685

Question: GCTTGTAGATCAAAGTTAAGAAAGACTAAGCTAA was tested. Which PBM binding z-score did it give?
Answer: -0.483

Question: How did the PBM binding z-score turn out when CCTGCGAGGTCAATGGTCAGCTAAAGCAGCTCGC was run?
Answer: 4.73

Question: GCTAGTTGGTCAGTTAAAGGTCACACACCGGTCG was tested. Which PBM binding z-score did it give?
Answer: 3.95

Question: Which PBM binding z-score does the source give for GCTATTAGTGGAAAGGGCAACCGAATGATTCTCG here?
Answer: 0.104

Question: For AGTCAAAGTTCATCTAGGTAATGTAAGATATGCT, which PBM binding z-score is on record?
Answer: 5.13

Question: With CCAAGTTGGTCAGGAGGTCACACACCGGATATGA as the sequence, how does the PBM binding z-score read?
Answer: 4.08

Question: How did the PBM binding z-score turn out when TCTGGTAGATCAAAGGTTAAGAAAGCCGAAGCCT was run?
Answer: 1.48
